From PubChem BioAssay (Tox21)
A number with no mark means an inactive call. Records with an inconclusive call do not appear. Entries that show only a call come without a potency. Calls of active or inactive are those of the source. Unless noted, calls follow the shape of the dose curve; as a rule, active = well fitted curve in the direction sought with a large enough effect in the repeat runs; inconclusive = weak or mixed curves; inactive = no such curve, though single readings can be large; an effect the other way counts as inactive or inconclusive.

Tests used:
[1] = biological target: Progesterone receptor (Homo sapiens) (UniProt P06401); assay: qHTS assay to identify small molecule agonists of the progesterone receptor (PR) signaling pathway (AID 1346784; calls by dose curve; also: nearly all actives have a fitted effect of over 30% in size)
Progesterone receptor (Homo sapiens), sequence (P06401 whole entry, looked up): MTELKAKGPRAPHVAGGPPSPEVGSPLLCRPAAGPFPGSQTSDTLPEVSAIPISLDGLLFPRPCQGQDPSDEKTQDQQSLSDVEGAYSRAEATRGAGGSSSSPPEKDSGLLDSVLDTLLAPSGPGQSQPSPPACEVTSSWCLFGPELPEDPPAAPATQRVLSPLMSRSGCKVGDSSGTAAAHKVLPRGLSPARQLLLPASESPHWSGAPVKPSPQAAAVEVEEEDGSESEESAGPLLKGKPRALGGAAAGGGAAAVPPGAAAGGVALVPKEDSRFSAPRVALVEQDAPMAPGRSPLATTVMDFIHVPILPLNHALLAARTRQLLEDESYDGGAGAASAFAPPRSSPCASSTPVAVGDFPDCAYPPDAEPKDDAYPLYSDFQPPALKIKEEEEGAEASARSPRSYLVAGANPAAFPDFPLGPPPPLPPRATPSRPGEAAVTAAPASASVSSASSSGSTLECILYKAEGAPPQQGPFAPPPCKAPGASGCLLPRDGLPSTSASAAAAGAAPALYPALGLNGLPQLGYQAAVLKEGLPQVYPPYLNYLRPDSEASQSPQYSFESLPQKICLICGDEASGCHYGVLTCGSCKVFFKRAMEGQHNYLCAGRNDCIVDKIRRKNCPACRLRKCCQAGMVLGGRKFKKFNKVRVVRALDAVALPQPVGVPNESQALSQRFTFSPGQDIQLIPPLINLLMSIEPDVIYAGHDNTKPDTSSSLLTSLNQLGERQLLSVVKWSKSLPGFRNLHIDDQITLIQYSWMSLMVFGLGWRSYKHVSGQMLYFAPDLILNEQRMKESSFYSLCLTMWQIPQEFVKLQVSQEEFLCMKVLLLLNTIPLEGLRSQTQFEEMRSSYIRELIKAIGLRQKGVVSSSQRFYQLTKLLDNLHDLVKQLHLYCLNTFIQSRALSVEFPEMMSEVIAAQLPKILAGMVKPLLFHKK
How it was run: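 Agonist mode, quantitative HTS format in a HEK 293T line expressing a UAS-controlled beta-lactamase reporter; 16 hr compound exposure at 37C in 2% charcoal-stripped FBS, then LiveBLAzer B/G FRET fluorescence.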

[2] = qHTS assay to identify small molecule antagonists of the progesterone receptor (PR) signaling pathway - cell viability counter screen (AID 1346798); also: series mostly up to about 92 µM; nearly all actives have a fitted effect of over 50% in size
How it was run: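 Same-well multiplex: after 16 hr at 37C with compound and R5020 stimulation, HEK293T cells carrying a UAS-bla reporter received LiveBLAzer substrate (2 hr RT), then CellTiter-Glo (30 min RT) for luminescent viability.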

[3] = qHTS assay to identify small molecule antagonists of the TGF-beta/Smad signaling pathway - cell viability counter screen (AID 1346824); also: nearly all actives have a fitted effect of over 50% in size; also: potency is read from the fitted curve at half-maximal effect
How it was run: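 SBE-bla HEK 293T cells were plated overnight at 37 C, then given compounds in DMSO plus TGF-beta1 (added as 0.25 ng/mL solution) for 5 hr. After the bla read, CellTiter-Glo was added to the same wells and luminescence read after 30 min at room temperature.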

[4] = qHTS assay to identify small molecule agonists of the TGF-beta/Smad signaling pathway - cell viability counter screen (AID 1346829); also: top concentration of the series differs between compounds; nearly all actives have a fitted effect of over 45% in size
How it was run: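 Compound-treated SBE-bla HEK 293T cells (5 hr, 37 C) were assessed for viability with CellTiter-Glo in parallel with the reporter read.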

[5] = qHTS assay to identify small molecule agonists of the TGF-beta/Smad signaling pathway (AID 1346859; active = well fitted activation curve with a large enough effect in the signal ratio in the repeat runs, not every such curve was filed as active; the % refers to the signal ratio; also: series mostly up to about 77 µM)
How it was run: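 Smad-responsive beta-lactamase reporter cells (HEK 293T) received compounds from DMSO stocks after overnight attachment, were incubated 5 hr, then treated 2 hr with FRET substrate before dual-emission fluorescence measurement (405 nm excitation).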

[6] = biological target: Thyrotropin-releasing hormone receptor (Homo sapiens) (UniProt P34981); assay: qHTS assay to identify small molecule antagonists of the thyrotropin-releasing hormone receptor (TRHR) signaling pathway (AID 1346877; active = well fitted inhibition curve with a large enough effect in the repeat runs, not every such curve was filed as active; also: series mostly up to about 51 µM)
Thyrotropin-releasing hormone receptor (Homo sapiens), sequence (P34981 whole entry, looked up): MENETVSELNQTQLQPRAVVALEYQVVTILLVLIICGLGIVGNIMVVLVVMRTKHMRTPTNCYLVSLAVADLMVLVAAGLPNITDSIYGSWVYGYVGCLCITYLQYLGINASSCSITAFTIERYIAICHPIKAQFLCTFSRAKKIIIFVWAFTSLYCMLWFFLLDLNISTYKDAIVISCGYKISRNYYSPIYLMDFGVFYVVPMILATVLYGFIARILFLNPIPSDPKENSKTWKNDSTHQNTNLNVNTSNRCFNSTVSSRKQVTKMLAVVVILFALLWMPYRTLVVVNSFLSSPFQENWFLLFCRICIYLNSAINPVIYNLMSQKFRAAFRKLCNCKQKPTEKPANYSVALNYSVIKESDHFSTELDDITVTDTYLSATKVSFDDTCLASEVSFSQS
How it was run: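 Antagonist mode: after a 5 min room-temperature compound exposure, cells were stimulated with 1 nM (final) TRH. Dye-loaded TRHR-HEK293 cells were used, and calcium-dependent fluorescence was followed for 3 min, with 15-point titrations run in triplicate.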

[7] = biological target: Thyrotropin-releasing hormone receptor (Homo sapiens) (UniProt P34981); assay: qHTS assay to identify small molecule agonists of the thyrotropin-releasing hormone receptor (TRHR) signaling pathway (AID 1346891; calls by dose curve;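 also: HEK293 cells expressing TRHR with calcium dye readout; series mostly up to about 58 µM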)
How it was run: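 Agonist-mode calcium mobilisation screen: TRHR-transfected HEK293 cells cultured overnight (18 h), dye-loaded for 2 h at 37 °C, exposed to compounds, and monitored by fluorescence for 3 min.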

[8] = Human pregnane X receptor (PXR) small molecule agonists, qHTS cell viability counter screen (AID 1346977); also: nearly all actives have a fitted effect of over 50% in size; also: potency is read from the fitted curve at half-maximal effect
How it was run: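 Measures live-cell protease fluorescence (CellTiter-Fluor) in PXR-Luc HepG2 cells treated 24hr with compounds at 37C. Cells had 5hr to attach before pin transfer of DMSO solutions.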

[9] = Caspase-3/7 induction in HepG2 cells by small molecules, qHTS assay (AID 1346978); also: nearly all actives have a fitted effect of over 15% in size
How it was run: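 Wild-type HepG2 cells (2,000/well) were settled 5 h at 37 C, 5% CO2, then exposed to compounds in DMSO for 17 h. Caspase-3/7 activity was read by luminescence 30 min after adding Caspase-Glo 3/7 reagent at room temperature.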

[10] = Caspase-3/7 induction in CHO-K1 cells by small molecules, qHTS cell viability counter screen (AID 1346979); also: nearly all actives have a fitted effect of over 35% in size; also: potency is read from the fitted curve at half-maximal effect
How it was run: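 In the same wells as the caspase read, viability of compound-treated wild-type CHO-K1 cells was assessed using CellTiter-Fluor, added after 16hr at 37C and measured by fluorescence following 1hr further incubation.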

[11] = Caspase-3/7 induction in CHO-K1 cells by small molecules, qHTS assay (AID 1346980); also: nearly all actives have a fitted effect of over 15% in size
How it was run: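 Wild-type cells were seeded at 1,500 per well and settled 5 hr at 37 C, 5% CO2, then exposed to DMSO-dissolved compounds for 17 hr. Caspase-Glo 3/7 reagent was added, and luminescence was read after 30min at room temperature.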

[12] = Caspase-3/7 induction in HepG2 cells by small molecules, qHTS cell viability counter screen (AID 1346981); also: nearly all actives have a fitted effect of over 30% in size; also: potency is read from the fitted curve at half-maximal effect
How it was run: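 CellTiter-Fluor fluorescence measured viability in the same wells used for Caspase-Glo 3/7. HepG2 (wild type) at 2,000 cells/well were pre-incubated 5 hr, dosed, and given reagent at 16 hr, with 1 hr further at 37C.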

[13] = biological target: Nuclear receptor subfamily 1 group I member 2 (Homo sapiens) (UniProt O75469); assay: Human pregnane X receptor (PXR) small molecule agonists, qHTS assay (AID 1346982); also: nearly all actives have a fitted effect of over 35% in size; also: potency is read from the fitted curve at half-maximal effect
Nuclear receptor subfamily 1 group I member 2 (Homo sapiens), sequence (O75469 whole entry, looked up): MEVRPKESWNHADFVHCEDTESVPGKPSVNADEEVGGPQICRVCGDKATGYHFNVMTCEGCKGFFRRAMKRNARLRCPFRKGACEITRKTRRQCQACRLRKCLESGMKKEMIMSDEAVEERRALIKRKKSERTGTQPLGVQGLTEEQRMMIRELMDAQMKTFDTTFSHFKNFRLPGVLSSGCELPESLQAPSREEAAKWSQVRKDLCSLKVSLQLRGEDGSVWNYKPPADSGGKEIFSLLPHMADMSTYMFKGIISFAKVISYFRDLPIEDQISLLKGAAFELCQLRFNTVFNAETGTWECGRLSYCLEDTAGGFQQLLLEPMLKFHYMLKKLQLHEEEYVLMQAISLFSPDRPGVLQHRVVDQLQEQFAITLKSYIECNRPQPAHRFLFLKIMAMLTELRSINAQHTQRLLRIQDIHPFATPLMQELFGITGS
How it was run: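 Agonist mode: luminescence from ONE-Glo after 24 h compound exposure at 37C in HepG2 cells carrying hPXR-responsive CYP3A4 luciferase, plated in charcoal-stripped serum medium 5 h beforehand.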

[14] = biological target: Cytochrome P450 2D6 (Homo sapiens) (UniProt P10635); assay: Cytochrome P450 Family 2 Subfamily D Member 6 (CYP2D6) small molecule antagonists: luciferase reporter qHTS assay (AID 1671196); also: nearly all actives have a fitted effect of over 50% in size; also: potency is read from the fitted curve at half-maximal effect
Cytochrome P450 2D6 (Homo sapiens), sequence (P10635 whole entry, looked up): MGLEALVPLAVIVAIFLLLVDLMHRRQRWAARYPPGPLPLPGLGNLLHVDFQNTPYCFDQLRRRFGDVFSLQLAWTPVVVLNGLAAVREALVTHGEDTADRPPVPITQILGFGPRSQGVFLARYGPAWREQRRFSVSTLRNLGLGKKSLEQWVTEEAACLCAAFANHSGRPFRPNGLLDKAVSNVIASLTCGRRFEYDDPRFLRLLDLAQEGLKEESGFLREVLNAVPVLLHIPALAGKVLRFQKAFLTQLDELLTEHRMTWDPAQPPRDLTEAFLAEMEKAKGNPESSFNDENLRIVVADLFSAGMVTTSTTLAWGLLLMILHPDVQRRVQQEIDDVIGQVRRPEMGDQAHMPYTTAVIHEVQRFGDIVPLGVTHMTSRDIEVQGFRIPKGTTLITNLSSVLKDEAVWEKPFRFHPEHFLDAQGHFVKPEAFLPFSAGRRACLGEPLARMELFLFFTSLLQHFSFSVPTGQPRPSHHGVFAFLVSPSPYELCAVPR
How it was run: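 CYP2D6 activity was followed as luminescence from its luciferin product after a 1 h NADPH-driven reaction at room temperature. Enzyme-substrate mix and compound were pre-incubated for 10 min, and the signal was read 20 min after adding detection reagent.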

[15] = biological target: Cytochrome P450 2C19 (Homo sapiens) (UniProt P33261); assay: Cytochrome P450 Family 2 Subfamily C Member 19 (CYP2C19) small molecule antagonists: luciferase reporter qHTS assay (AID 1671197); also: nearly all actives have a fitted effect of over 65% in size; also: potency is read from the fitted curve at half-maximal effect
Cytochrome P450 2C19 (Homo sapiens), sequence (P33261 whole entry, looked up): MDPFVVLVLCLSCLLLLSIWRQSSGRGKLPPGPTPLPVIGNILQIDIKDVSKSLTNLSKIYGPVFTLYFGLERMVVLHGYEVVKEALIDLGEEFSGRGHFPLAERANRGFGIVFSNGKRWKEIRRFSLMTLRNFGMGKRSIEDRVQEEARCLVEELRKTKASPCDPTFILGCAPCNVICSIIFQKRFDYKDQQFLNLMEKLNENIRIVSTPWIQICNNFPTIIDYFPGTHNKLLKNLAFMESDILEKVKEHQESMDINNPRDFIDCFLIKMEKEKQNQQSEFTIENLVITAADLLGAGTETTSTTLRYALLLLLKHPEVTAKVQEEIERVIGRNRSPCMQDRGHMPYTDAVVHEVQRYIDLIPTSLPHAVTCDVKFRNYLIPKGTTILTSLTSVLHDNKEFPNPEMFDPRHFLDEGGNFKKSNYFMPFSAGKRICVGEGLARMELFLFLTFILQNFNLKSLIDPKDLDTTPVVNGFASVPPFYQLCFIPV
How it was run: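 P450-Glo CYP2C19 screening system; proluciferin substrate; DMSO compound stocks; 10 min RT preincubation; NADPH regeneration, 1 h at 37C; luciferin detection reagent, 20 min RT; luminescence as RLU.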

[16] = qHTS assay to identify small molecule agonists of the progesterone receptor (PR) signaling pathway - cell viability counter screen (AID 1346799; calls by dose curve; also: nearly all actives have a fitted effect of over 45% in size)
How it was run: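 Counter screen for cytotoxicity: compound-treated PR-UAS-bla HEK293T cells (16 hr, 37C, 5% CO2) were assayed with CellTiter-Glo, luminescence measured after 30 min at room temperature.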

[17] = biological target: Nuclear receptor subfamily 1 group I member 2 (Rattus norvegicus) (UniProt Q9R1A7); assay: Rat pregnane X receptor (rPXR) activation by small molecules, qHTS assay (AID 1346983); details: rPXR luciferase reporter cells, One-Glo luminescence, 24 h; max activation: hits give high values; also: nearly all actives have a fitted effect of over 20% in size
Nuclear receptor subfamily 1 group I member 2 (Rattus norvegicus), sequence (Q9R1A7 whole entry, looked up): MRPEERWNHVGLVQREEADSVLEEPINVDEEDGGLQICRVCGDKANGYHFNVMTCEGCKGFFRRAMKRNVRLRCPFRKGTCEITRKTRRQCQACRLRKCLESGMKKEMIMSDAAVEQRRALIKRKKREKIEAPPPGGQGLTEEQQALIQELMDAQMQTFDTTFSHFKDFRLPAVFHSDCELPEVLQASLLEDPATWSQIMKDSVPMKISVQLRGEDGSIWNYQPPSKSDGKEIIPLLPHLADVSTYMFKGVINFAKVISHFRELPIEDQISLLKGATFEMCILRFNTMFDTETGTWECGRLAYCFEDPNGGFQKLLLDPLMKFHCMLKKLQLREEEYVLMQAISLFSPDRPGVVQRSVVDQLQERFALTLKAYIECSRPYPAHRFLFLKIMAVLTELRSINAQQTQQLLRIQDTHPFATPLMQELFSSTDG
How it was run: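 Cell-based rPXR luciferase reporter assay, 2,000 cells per well, rested 5hr at 37 C before compound addition in DMSO, then 24 hr at 37 C. One-Glo reagent was added and luminescence read after 30 min at room temperature.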

[18] = biological target: Nuclear receptor subfamily 1 group I member 2 (Homo sapiens) (UniProt O75469); assay: CYP3A4 induction through human pregnane X receptor (PXR) by small molecules, qHTS assay (AID 1346984); also: nearly all actives have a fitted effect of over 40% in size
How it was run: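 Read-out is luminescence after One-Glo addition, following a 3 hr, 37C incubation with Luciferin-IPA CYP3A4 substrate (3uM final). Before that, compounds were on DPX-2 cells (HepG2 co-transfected with PXR element plus CYP3A4-promoter luciferase) for 24 hr at 37C.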

[19] = biological target: Progesterone receptor (Homo sapiens) (UniProt P06401); assay: qHTS assay to identify small molecule antagonists of the progesterone receptor (PR) signaling pathway (AID 1346795; active = well fitted inhibition curve with a large enough effect in the signal ratio in the repeat runs, not every such curve was filed as active; the % refers to the signal ratio; also: potency is read from the fitted curve at half-maximal effect)
How it was run: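 HEK293T PR-UAS-bla reporter cells in charcoal-stripped serum (2%) received compound after a 6 hr settling period, followed by R5020 agonist at 1 nM final; 16 hr incubation preceded the FRET substrate step and fluorescence measurement.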

[20] = biological target: Nuclear receptor subfamily 1 group I member 2 (Homo sapiens) (UniProt O75469); assay: Human pregnane X receptor (PXR) activation by small molecules, qHTS assay (AID 1346985); also: nearly all actives have a fitted effect of over 40% in size
How it was run: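 DPX-2 cells (HepG2 co-transfected with a PXR response element and a CYP3A4-promoter luciferase construct) were seeded at 2,000 per well, rested 5 hr at 37C, then exposed to DMSO-dissolved compounds for 24 hr. Activation was read as luciferase luminescence.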

Row | Structure (SMILES) | Potency [1] | Potency [2] | Potency [3] | outcome [4] | Potency [5] | outcome [6] | Potency [7] | Potency [8] | Potency [9] | Potency [10] | Potency [11] | Potency [12] | Potency [13] | Potency [14] | Potency [15] | Potency [16] | max activation [17] [%] | Potency [18] | Potency [19] | Potency [20]
1 | O=[N+]([O-])c1ccc2[nH]ncc2c1 | inactive | inactive | inactive | inactive | inactive | inactive | inactive | inactive | inactive | inactive | inactive | inactive | inactive | inactive | – | – | – | – | – | –
2 | CCOC(=O)COC(=O)c1cc(Oc2ccc(C(F)(F)F)cc2Cl)ccc1[N+](=O)[O-] | inactive | inactive | inactive | inactive | – | – | – | inactive | inactive | – | inactive | inactive | – | 15.9 µM (active) | 11.2 µM (active) | – | – | – | – | –
3 | Cc1cc(N)c2cc(NC(=O)Nc3ccc4nc(C)cc(N)c4c3)ccc2n1 | inactive | – | inactive | inactive | inactive | inactive | inactive | inactive | inactive | inactive | inactive | inactive | – | – | – | – | – | – | – | –
4 | O=S(c1cc(Cl)cc(Cl)c1O)c1cc(Cl)cc(Cl)c1O | inactive | – | inactive | inactive | inactive | inactive | inactive | inactive | inactive | inactive | inactive | inactive | inactive | inactive | – | inactive | -2.94 | inactive | – | –
5 | NC(=O)C(c1ccccc1)(c1ccccc1)[C@@H]1CCN(CCc2ccc3c(c2)CCO3)C1 | inactive | inactive | – | inactive | inactive | inactive | inactive | – | inactive | inactive | inactive | inactive | – | 0.389 µM (active) | inactive | – | – | – | – | –
6 | O=C(Nc1ccccc1)c1ccccc1O | inactive | inactive | – | inactive | inactive | inactive | inactive | – | inactive | – | inactive | – | – | 35.6 µM (active) | 22.4 µM (active) | – | – | – | – | –
7 | O=C1OC(CN2CCOCC2)CN1/N=C/c1ccc([N+](=O)[O-])o1 (centres undefined) | – | inactive | inactive | inactive | inactive | – | – | – | inactive | – | inactive | – | inactive | 38.9 µM (active) | inactive | – | -7.02 | inactive | inactive | –
8 | CCCCCCCCCc1ccc(OCCOCCO)cc1 | – | – | 18.3 µM (active) | – | – | inactive | inactive | 5.74 µM (active) | – | 18.1 µM (active) | inactive | 20.4 µM (active) | 6.44 µM (active) | 23.6 µM (active) | 16.7 µM (active) | – | -12.1 | inactive | 12.8 µM (active) | inactive
9 | CC(C)(O)c1ccc(CNC(=O)c2cccnc2Oc2ccc(F)cc2)cc1 | – | – | inactive | inactive | – | – | – | inactive | inactive | inactive | inactive | inactive | 54.5 µM (active) | inactive | – | – | – | – | inactive | –
